Common to all, as to settings: primary human HUVEC with PBMC; actives raise or lower the signal
Test [1] in a line: BSK_LPS_PGE2: BioMAP Diversity Plus: LPS Assay for Prostaglandin E2 (PGE2) Biomarker Activity (AID 2283082).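 For AC50: secreted prostaglandin E2 measured by ELISA in LPS-stimulated co-culture.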 The method, boiled down:
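LPS-activated HUVEC/PBMC co-culture; cmpd dosed, 24 h; PGE2 by ELISA; bidirectional fit vs DMSO; SRB (0.1%, TCA-fixed, 560 nm) in parallel plates for overt cytotox.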

Read-out in test [2]: Macrophage colony-stimulating factor (MCSF), CSF1 (gene 1435)
Nature of the test: BSK_LPS_MCSF: BioMAP Diversity Plus: LPS Assay for Macrophage colony-stimulating factor (MCSF) Biomarker Activity (AID 2283083). An outline of the steps: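 HUVEC + PBMC co-culture (human primary), 24 h post-dose; M-CSF by ELISA; gain/loss of signal fitted bidirectionally vs DMSO baseline.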

Read-out in test [3]: Tissue Factor, F3 (gene 2152)
Put plainly: BSK_LPS_TissueFactor: BioMAP Diversity Plus: LPS Assay for Tissue Factor Biomarker Activity (AID 2283084). The method, boiled down:
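HUVEC/PBMC co-culture, LPS-activated; CD142 ELISA read 24 h post-dose; bidirectional curve fit vs DMSO negative control.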

Read-out in test [4]: Tumor necrosis factor (Homo sapiens) (UniProt P01375)
Nature of the test: BSK_LPS_TNFa: BioMAP Diversity Plus: LPS Assay for Tumour Necrosis Factor alpha (TNFa) Biomarker Activity (AID 2283085). An outline of the steps:
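Read-out is ELISA of TNFa in primary human endothelial cell–PBMC co-cultures at 24 h after compound. Activity in either direction was fitted against DMSO.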

Read-out in test [5]: Vascular cell adhesion molecule 1 (VCAM1), VCAM1 (gene 7412)
Nature of the test: BSK_LPS_VCAM1: BioMAP Diversity Plus: LPS Assay for Vascular cell adhesion molecule 1 (VCAM1) Biomarker Activity (AID 2283086). The method, boiled down:
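HUVEC + PBMC co-culture, LPS system; compound 24 h; VCAM-1 by ELISA; bidirectional fit vs DMSO control; parallel SRB (0.1%, TCA-fixed, 560 nm) for cytotoxicity.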

Read-out in test [6]: CD38, CD38 (gene 952)
Put plainly: BSK_SAg_CD38: BioMAP Diversity Plus: SAg Assay for CD38 Biomarker Activity (AID 2283087). An outline of the steps: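 Human HUVEC plus PBMC co-culture stimulated with superantigen; CD38 measured by ELISA 24 h after chemical dosing. Fluorescence read-out, bidirectional fit against DMSO; cytotoxicity tracked in parallel by SRB and Alamar Blue.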

Read-out in test [7]: CD40, CD40 (gene 958)
Put plainly: BSK_SAg_CD40: BioMAP Diversity Plus: SAg Assay for CD40 Biomarker Activity (AID 2283088). The method, boiled down:
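HUVEC/PBMC co-culture, 24 h post-dose; CD40 by ELISA, fluorescence intensity; bidirectional fit vs DMSO negative control.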

Read-out in test [8]: CD69, CD69 (gene 969)
Put plainly: BSK_SAg_CD69: BioMAP Diversity Plus: SAg Assay for CD69 Biomarker Activity (AID 2283089).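 For AC50: cell surface CD69 protein quantified by ELISA with fluorescence detection.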 An outline of the steps: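 Values derive from bidirectional fitting relative to DMSO vehicle. Cells: umbilical vein endothelium plus peripheral blood mononuclear cells, treated 24 h before fluorescent ELISA for CD69.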

Read-out in test [9]: Monocyte Chemoattractant Protein-1 (MCP1), CCL2 (gene 6347)
Put plainly: BSK_SAg_MCP1: BioMAP Diversity Plus: SAg Assay for Monocyte Chemoattractant Protein-1 (MCP1) Biomarker Activity (AID 2283090). The method, boiled down:
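MCP-1 levels in the endothelial–PBMC SAg co-culture were quantified by ELISA at 24 h post-dosing; both increases and decreases versus DMSO scored. Cytotoxicity monitored by SRB total protein in parallel cultures.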

Read-out in test [10]: E-selectin (Homo sapiens) (UniProt P16581)
Put plainly: BSK_SAg_Eselectin: BioMAP Diversity Plus: SAg Assay for Eselectin Biomarker Activity (AID 2283091). The method, boiled down: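 E-selectin ELISA readout at 24 h post-dosing in human umbilical vein endothelial cell/PBMC co-culture; gain or loss of signal fitted relative to DMSO baseline.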

Drawing on PubChem BioAssay (EPA / NIEHS), this text covers outcome and AC50 for 9 compounds.

Active and inactive are the calls of the source. Rule for the calls: active = hit-call score of the fitted dose curve at least 0.9, where 1 is the maximum; inactive = score below 0.9.

Chain of Tumor necrosis factor (Homo sapiens) (P01375 whole entry, looked up): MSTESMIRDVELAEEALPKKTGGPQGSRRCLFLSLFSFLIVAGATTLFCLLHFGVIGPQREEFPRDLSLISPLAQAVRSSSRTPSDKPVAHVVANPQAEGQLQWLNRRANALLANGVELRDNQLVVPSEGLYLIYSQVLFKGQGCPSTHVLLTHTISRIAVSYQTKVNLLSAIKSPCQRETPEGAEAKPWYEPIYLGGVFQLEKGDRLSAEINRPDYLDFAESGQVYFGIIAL
Chain of E-selectin (Homo sapiens) (P16581 whole entry, looked up): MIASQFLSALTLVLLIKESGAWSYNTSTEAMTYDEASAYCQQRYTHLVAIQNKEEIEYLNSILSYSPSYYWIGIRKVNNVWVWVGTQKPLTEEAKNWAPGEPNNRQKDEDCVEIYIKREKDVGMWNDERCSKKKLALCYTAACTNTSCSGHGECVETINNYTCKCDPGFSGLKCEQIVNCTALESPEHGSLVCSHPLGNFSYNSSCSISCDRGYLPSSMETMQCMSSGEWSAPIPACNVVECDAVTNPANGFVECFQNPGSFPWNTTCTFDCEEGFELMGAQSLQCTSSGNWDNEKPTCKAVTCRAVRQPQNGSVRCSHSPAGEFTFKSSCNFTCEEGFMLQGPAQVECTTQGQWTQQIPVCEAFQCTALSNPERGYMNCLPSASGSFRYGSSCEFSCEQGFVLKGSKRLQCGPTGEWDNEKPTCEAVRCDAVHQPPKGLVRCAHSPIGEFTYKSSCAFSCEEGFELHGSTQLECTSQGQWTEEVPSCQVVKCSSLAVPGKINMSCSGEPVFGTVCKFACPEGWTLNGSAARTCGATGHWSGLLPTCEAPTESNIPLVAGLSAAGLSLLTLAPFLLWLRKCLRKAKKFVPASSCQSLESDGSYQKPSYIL

With `C=CC(=C)CCC=C(C)C`, the result in test [1], in test [2], in [3], in test [4], in test [5] and in [6] was inactive. Also, the outcome in test [7], in [8], in test [9] and in test [10] was inactive.
Regarding `CNCc1ccc(NC(=O)c2c[nH]c3c2C(=O)CCC3)cc1`, the outcome in test [1], in test [2], in test [3], in test [4], in [5] and in [6] was inactive. Also, the outcome in [7], in test [8], in test [9] and in test [10] was inactive.
Take `O=C(OC[C@H]1O[C@@H](OC(=O)c2cc(O)c(O)c(OC(=O)c3cc(O)c(O)c(O)c3)c2)[C@H](OC(=O)c2cc(O)c(O)c(OC(=O)c3cc(O)c(O)c(O)c3)c2)[C@@H](OC(=O)c2cc(O)c(O)c(OC(=O)c3cc(O)c(O)c(O)c3)c2)[C@@H]1OC(=O)c1cc(O)c(O)c(OC(=O)c2cc(O)c(O)c(O)c2)c1)c1cc(O)c(O)c(OC(=O)c2cc(O)c(O)c(O)c2)c1`: the result in test [1], in test [2] and in [4] was inactive. Also, the concentration at half-maximal activity (AC50) in test [5] was 6.1 µM (active); in test [6] it was 9.88 µM (active); in test [7], 8.21 µM (active); in test [8], 6.1 µM (active); in test [9] it was 6.1 µM (active); in test [10] it was 6.1 µM (active).
Take `C1=CCCC=CCCC=CCC1`: the outcome in [1], in test [2], in [3], in test [4], in [5] and in [6] was inactive. The outcome in test [7], in test [8], in test [9] and in test [10] was inactive.
In the case of `Cc1ccc(S(=O)(=O)O)cc1C`, the outcome in test [1], in [2], in [3], in test [4], in [5] and in test [6] was inactive. Also, the outcome in test [7], in test [8], in test [9] and in test [10] was inactive.
For `COC(=O)c1ccccc1O`, the outcome in test [1], in test [2], in test [3], in test [4], in [5] and in [6] was inactive. Further, the result in test [7], in test [8], in test [9] and in test [10] was inactive.
In the case of `Cc1ccc(C)c(O)c1`, the AC50 was 9.83 µM (active) in [1] and 0.796 µM (active) in test [4]. Also, the result in test [2], in test [3], in test [5], in [6], in [7] and in test [8] was inactive. In addition, the result in test [9] and in test [10] was inactive.
Take `COC(=O)c1c(Cl)c(Cl)c(C(=O)OC)c(Cl)c1Cl`: the result in test [1], in [3], in [4], in test [5], in [6] and in test [8] was inactive. For the same compound, the outcome in [9] and in [10] was inactive. In addition, the AC50 in [2] and in test [7] was 20 µM (active) each time.
As to `CCNc1ccccc1`, the outcome in test [1], in [2], in [3], in [4], in test [5] and in test [6] was inactive. Moreover, the result in test [7], in [8], in test [9] and in test [10] was inactive.

As a reminder, the AC50 is the concentration giving half of the maximal activity seen.
